Reference: PubChem BioAssay AID504462 (Sanford-Burnham Center for Chemical Genomics, 2011)
Hit rate of the full screen: of about 340,000 compounds, about 1,700 (0.5%) were called active. Many of the other results were omitted from the sample, so actives are more common in it than they were. Values without a mark were called inactive. No stated cut-off is given here; in the data, active means inhibition above about 40%; inactive means the rest.

Each molecule was assayed against Cysteine protease ATG4B (Homo sapiens) (UniProt Q9Y4P1) (assay: blockers of ATG4B cysteine protease activity – biochemical, fluorescence, uHTS, primary screen (AID 504462)). Conditions: ATG4B cleavage of LC3-PLA2, NBD-HPC fluorescence, 1 h; at 8.33 µM; active compounds read high.
Sequence of Cysteine protease ATG4B (Homo sapiens) (Q9Y4P1 whole entry, looked up): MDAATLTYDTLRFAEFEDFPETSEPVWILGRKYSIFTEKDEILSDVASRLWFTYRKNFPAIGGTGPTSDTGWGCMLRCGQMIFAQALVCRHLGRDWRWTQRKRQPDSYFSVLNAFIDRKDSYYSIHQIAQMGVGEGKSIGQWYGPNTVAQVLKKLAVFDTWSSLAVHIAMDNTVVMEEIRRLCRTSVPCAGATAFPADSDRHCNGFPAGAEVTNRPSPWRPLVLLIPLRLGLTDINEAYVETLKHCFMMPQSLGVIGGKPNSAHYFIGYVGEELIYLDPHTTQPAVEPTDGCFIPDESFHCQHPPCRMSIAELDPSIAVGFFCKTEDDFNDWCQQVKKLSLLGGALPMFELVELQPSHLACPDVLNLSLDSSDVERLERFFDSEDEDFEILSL

| Compound | inhibition |
| --- | --- |
| CCOc1ccc(-n2c(SC(C)C(=O)OC)nc3c(c2=O)SCC3)cc1 (stereo not given) | 46.2% (active) |
| COC(=O)N/N=C/c1c[n+]([O-])c2ccccc2[n+]1[O-] | -2.96% |
| CC1CCN(C(=O)c2ccc(CSc3ccc(Cl)cc3)cc2)CC1 | 44% (active) |
| O=C(COC(=O)c1cccs1)NCc1cccs1 | -10.9% |
| O=S(=O)(Oc1ccccc1C(=S)N1CCOCC1)c1ccc(Cl)cc1 | 2.25% |
| S=C(NCc1ccc2c(c1)OCO2)NCc1ccco1 | 7% |
| CC(C)(C)c1ccc(CN2C(=O)c3ccccc3S2(=O)=O)cc1 | 5.21% |
| C=CCC1(CC=C)CCCN1C(=O)c1cc(COc2ccc(-n3cncn3)cc2)on1 | 7.84% |
| NC(=O)c1ccc(Nc2ccc3c(c2)CCC3)c([N+](=O)[O-])c1 | 29.8% |
| Cc1ccc(Oc2cc(NC(=O)CCCn3nc(C)c([N+](=O)[O-])c3C)cc([N+](=O)[O-])c2)cc1 | 62% (active) |
| Cc1ccc(S(=O)(=O)N(C)CC(=O)NCC(c2ccc(F)cc2)N2CCOCC2)cc1 (stereo not given) | -5.42% |
| C[C@H](CO)N1C[C@H](C)[C@@H](CN(C)S(=O)(=O)c2ccc(F)cc2)Oc2c(NC(=O)Nc3ccccc3)cccc2C1=O | -16.4% |
| Cc1ccc(C2=Nc3c(ccc4ccccc34)C(c3ccncc3)=NN2)cc1 | 60.3% (active) |
| CCOc1ccc(CCNC(=O)COC(=O)CCS(=O)(=O)c2ccc(C)cc2)cc1OCC | -3.02% |
| CCCCn1c(N)c(N(CC)C(=O)c2ccccc2C(F)(F)F)c(=O)[nH]c1=O | 1.66% |
| Cc1ccc(-c2nnn(CC(=O)N(CCO)C(C(=O)NC(C)(C)C)c3ccncc3)n2)cc1 (stereo not given) | 3.82% |
| Cc1cc(C)nc(-n2ncc3c2CC(c2ccc(C(C)C)cc2)CC3=O)n1 (stereo not given) | -17.4% |
| O=c1cc(CO)oc(C(Nc2cccc([N+](=O)[O-])c2)c2ccccn2)c1O (stereo not given) | -12.1% |
| COc1ccccc1C1=Nc2cccc3cccc(c23)N1 | 12.2% |
| FC(F)(F)c1cccc(N/N=C/c2ccccc2)c1 | -3.29% |
| Cc1cc([N+](=O)[O-])nn1CCCC(=O)Nc1cccnc1Cl | -6.6% |
| CCS(=O)(=O)C1=NSC2=NC(=O)/C(=C\c3ccc(OS(=O)(=O)c4ccccc4)cc3)C(=N)N21 | 43.1% (active) |

| Compound | inhibition |
| --- | --- |
| CC(=O)c1c(C)[nH]c(C(=O)NCCCN2CCCC2)c1C | -3.1% |
| COc1ccc(C)cc1N(C)C(=O)c1coc(=O)c2ccccc12 | -10% |
| N#Cc1c(-c2ccccc2)nc(SCc2cccc(C(F)(F)F)c2)[nH]c1=O | 34.9% |
| Cc1c(NC(=O)CCCOc2ccccc2)cccc1[N+](=O)[O-] | -6.83% |
| Cc1nc(SCC(=O)N2CCc3ccccc3C2)c2c(C)c(C)sc2n1 | 71.6% (active) |
| O=C(NCCS(=O)(=O)c1ccc(Br)cc1)c1ccccc1Cl | 4.71% |
| COc1nc(NC2CCCCC2)nc(N2CCCCCC2)n1 | 15.7% |
| O=C(CC1C(=O)NCCN1CC(c1ccccc1)c1ccccc1)NCC1CCOCC1 (stereo not given) | 5.98% |
| O=c1cc(C(F)(F)F)[nH]c(=O)n1C1CCCCC1 | -7.77% |
| CC(=O)c1c(N2CCOCC2)nc(=S)n(Cc2ccccc2)c1C | -2.2% |
| CC(=O)N1CCN(C(=O)c2cc(-c3ccc(Cl)s3)nc3ccccc23)CC1 | 2% |
| CCCc1[nH]nc2c1C(c1ccc(OC(=O)c3ccco3)cc1)C(C#N)=C(N)O2 (stereo not given) | 69.2% (active) |
| CC1=C/C(=N\OS(=O)(=O)c2ccccc2)C=CC1=O | -2.58% |
| O=C(NCc1ccccc1)[C@H]1C[C@@H]1[C@H](NP(=O)(c1ccccc1)c1ccccc1)c1ccccc1 | 55.2% (active) |
| O=C(Nc1nnc(SCc2ccccc2Cl)s1)c1cccc([N+](=O)[O-])c1 | 71.7% (active) |
| CCc1nn(-c2cc(Oc3cccc4ccccc34)nc(-c3ccccc3)n2)c(N)c1C#N | -7.41% |
| COc1cccc(/C=N/Nc2ccc(S(=O)(=O)Nc3ccccc3C(=O)O)cc2[N+](=O)[O-])c1O | 42.3% (active) |
| O=C(/C=C/NNC(=O)c1cccc(Br)c1)c1ccccc1 | 8.45% |
| CCOc1cccc(/C=N/N2C(=O)CSC2=S)c1O | -2.71% |
| O=C(Nc1cccc2c1CCCC2)c1ccc(F)cc1 | 9.34% |
| O=C(c1noc2c1CCCC2)N1CCc2ccccc2C1 | 0.28% |
| O=S1(=O)CCC(NC(=S)SCc2ccccc2Br)C1 (stereo not given) | -4.75% |

| Compound | inhibition |
| --- | --- |
| CSc1ccccc1C(=O)NCc1ccccc1 | 5.57% |
| NS(=O)(=O)c1ccc(CCNc2nc(C(F)(F)F)nc3ccccc23)cc1 | -2.12% |
| CC(C)CCn1c(=O)c2c(nc3n2CCCN3Cc2ccccc2)n(C)c1=O | 3.87% |
| COC(=O)N/N=C/c1cn(CCCOc2ccc(C)cc2)c2ccccc12 | 40.3% (active) |
| CCSC(C)CC1C/C(=N/O)c2c(C)noc2C1 (stereo not given) | -1.06% |
| Cc1nc2ccccc2c(C)c1C(=O)c1ccc(F)cc1 | -2.83% |
| NC(=O)CSc1nnc(NC(=O)c2ccc3ccccc3c2)s1 | 5.71% |
| Cc1ccc(C2=N/C(=C\c3ccc(OS(=O)(=O)c4ccc(C)cc4)cc3)C(=O)O2)cc1 | -3.55% |
| O=C1C(=O)N(CC2COc3ccccc3O2)c2ccccc21 (stereo not given) | 72.1% (active) |
| O=C(COc1ccc(S(=O)(=O)NCc2ccccc2)cc1)N1CCOCC1 | 0.8% |
| Cn1c(=O)cc(SCC(=O)N2CCCC2)c2cc(Cl)ccc21 | -13.1% |
| O=C1CN(C(=O)COc2c(Cl)cccc2Cl)c2ccccc2N1 | -0.21% |
| O=C(NCC1COc2ccccc2O1)C1(c2ccccc2)CCCC1 (stereo not given) | 4.25% |
| CC(C)(C)C1CCc2c(sc3nc(SCC(N)=O)nc(N)c23)C1 (stereo not given) | 42.8% (active) |
| CC(C)CNc1ncnc2c1cnn2Cc1ccc(Cl)cc1 | -1.96% |
| Cn1c(SCc2c(F)cccc2Cl)nnc1-c1cnccn1 | -6.8% |
| O=S(=O)(c1ccc(F)cc1)N1CCN(C(=S)NCc2ccco2)CC1 | 0.75% |
| O=C(CN(C(=O)c1csnn1)c1ccc(Br)cc1)NC1CCCC1 | -4.03% |
| CCN=C1S/C(=C\c2cc(Br)ccc2OCC(=O)OCC)C(=O)N1CC | -7.54% |
| Nc1c(Cl)cc(-c2csc(N3CCCC3c3nc4cc(Cl)c(Cl)cc4n3CCOCCO)n2)cc1Cl (stereo not given) | -22.9% |
| O=C(CCn1nnc2ccccc2c1=O)N[C@@H](Cc1c[nH]c2ccccc12)C(=O)O | 0.19% |
